The source of these data is PubChem BioAssay (NCATS).

The target in assay [1] is Lysosomal acid glucosylceramidase (Homo sapiens) (UniProt P04062). Put plainly: Glucocerebrosidase-p2 (AID 348; in the data active means potency below about 10 µM; further: potency means the concentration at half of the fitted maximal effect). As to conditions: purified GBA, blue fluorogenic substrate, 40 min. In short, it runs like this:
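Normal human glucocerebrosidase (0.2 nM) with blue fluorogenic substrate (80 uM final) in citrate/phosphate pH 5.9 with 10mM sodium taurocholate, 0.01% tween-20; 40 min RT, NaOH/glycine stop; fluorescence Ex 365/Em 440; AC50 from a titration from 0.6 nM upwards.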

Assay [2] is described as follows: AP1 Signaling Pathway (AID 357). Further: on the % scale 0 is the no-effect control and ±100 the full control effect. The settings on record: ME-180 AP-1-bla reporter, EGF-induced, beta-lactamase ratio, 5 h; at 7.69 µM (top of the series) unless noted. The procedure, abridged:
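ME-180 cells with beta-lactamase reporter under AP-1 response element, stimulated with EC50 EGF; compounds tested in titration series, 5 h at 37 °C. CCF4 substrate added 2.5 h at room temperature; 460/530 nm emission ratio gave %activity and AC50.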

In assay [3] the target is Cytochrome P450 1A2 (Homo sapiens) (UniProt P05177). Put plainly: p450-cyp1a2 (AID 410; calls by dose curve; further: potency means the concentration at half of the fitted maximal effect;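 on activity change, negative = inhibition: -100% = full effect of reference inhibitor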). As to conditions: recombinant CYP1A2, luciferin-ME demethylation, luminescence; series mostly up to 11.4 µM. In short, it runs like this: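 Read-out is luminescence from luciferin produced by CYP1A2 demethylation of Luciferin-ME (100uM, at Km). Detection reagent stopped the 60 min NADPH-dependent reaction; signals were normalized to 57 uM furafylline.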
Chain of Cytochrome P450 1A2 (Homo sapiens) (P05177 whole entry, looked up): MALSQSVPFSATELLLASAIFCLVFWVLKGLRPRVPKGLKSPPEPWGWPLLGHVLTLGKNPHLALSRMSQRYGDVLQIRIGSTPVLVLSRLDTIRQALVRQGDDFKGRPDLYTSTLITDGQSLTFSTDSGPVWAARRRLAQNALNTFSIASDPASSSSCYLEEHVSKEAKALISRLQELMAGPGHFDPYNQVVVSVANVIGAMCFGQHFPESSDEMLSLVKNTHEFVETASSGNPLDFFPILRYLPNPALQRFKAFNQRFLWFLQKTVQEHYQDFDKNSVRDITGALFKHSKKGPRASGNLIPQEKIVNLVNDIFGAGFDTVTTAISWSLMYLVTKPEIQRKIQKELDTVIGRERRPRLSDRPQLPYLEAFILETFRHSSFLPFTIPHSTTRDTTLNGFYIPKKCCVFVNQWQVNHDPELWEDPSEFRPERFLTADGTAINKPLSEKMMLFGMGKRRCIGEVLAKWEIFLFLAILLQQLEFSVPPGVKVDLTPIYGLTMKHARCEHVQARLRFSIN

Assay [4] can be described thus: NFAT Signaling Pathway (AID 444).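 Further: carbachol stimulus at about its EC50 of 1 µM final; on the % scale 0 is the no-effect control and ±100 the full control effect.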 As to conditions: Jurkat NFAT-bla M1, carbachol, beta-lactamase ratio, 5 h; at 7.69 µM (top of the series) unless noted. In short, it runs like this:
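Jurkat cells with NFAT-driven β-lactamase reporter and co-expressed M1 receptor, stimulated with carbachol (final 1 uM, ~EC50), compound titration, 5 h at 37 °C. CCF4 loaded 1 h at RT; 460/530 nm ratio gave %activity and AC50.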

Assay [5] can be described thus: Stat Signaling Pathway (AID 446).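 Further: ME-180 cervical cancer cells given 40 pM IL-6 alongside compound; SIE-controlled beta-lactamase reporter measured as 460/530 nm FRET emission ratio; on the % scale 0 is the no-effect control and ±100 the full control effect.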 As to conditions: ME-180 (cervical carcinoma) SIE beta-lactamase reporter, IL-6 stimulated, 5 h; at 7.69 µM (top of the series) unless noted. In short, it runs like this: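 Compound effects on IL-6-induced STAT reporter activity were measured in ME-180 cells. After overnight culture, cells were co-treated with 40 pM IL-6 for 5 hrs before beta-lactamase substrate loading at room temperature.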

The target of assay [6] is Mitogen-activated protein kinase 10 (Mus musculus) (UniProt Q61831). Nature of the assay: JNK3 AlphaScreen Assay (AID 530).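 Further: kinase came from lysate of stimulated human HepG2 cells; signal reports phosphorylation of biotinylated GST-cJun 1-79 at Ser73 with 10 µM ATP; on the % scale 0 is the no-effect control and ±100 the full control effect.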 As to conditions: JNK3 lysate, c-Jun phosphorylation; series mostly up to 57.1 µM. In short, it runs like this:
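HepG2 lysate (IL-1b/TNFa pre-activated) + biotin-GST-cJun 1-79 + anti-pSer73 cJun; cpd titration, 15 min RT; ATP 10 uM start; Tris pH 7.6, MgCl2, DTT, vanadate; beads in EDTA buffer; AlphaScreen.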
A general note: Bead proximity is the source of the signal in Alpha formats.

Assay [7] deals with 3',5'-cyclic-AMP phosphodiesterase 4B (Homo sapiens) (UniProt Q07343). Nature of the assay: qHTS Assay for Inhibitors of PDE-IV (AID 607; active means well fitted activation curve with a large enough effect in the main read-out, with a control signal flat, not every such curve was filed as active; further: % of control where 0% means no effect). The settings on record: HEK293 ACTOne CNG channel cells, membrane potential fluorescence; series mostly up to 22.9 µM. The procedure, abridged: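 ACTOne HEK293 cells carry a modified cAMP-gated CNG channel and express endogenous PDE4; plated 1000 cells/well, compounds up to 22.9 uM final. Membrane-potential dye fluorescence (ex 535/em 590) was read; parental cells received 10 uM forskolin + 100 uM RO 20-1724.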
Chain of 3',5'-cyclic-AMP phosphodiesterase 4B (Homo sapiens) (Q07343 whole entry, looked up): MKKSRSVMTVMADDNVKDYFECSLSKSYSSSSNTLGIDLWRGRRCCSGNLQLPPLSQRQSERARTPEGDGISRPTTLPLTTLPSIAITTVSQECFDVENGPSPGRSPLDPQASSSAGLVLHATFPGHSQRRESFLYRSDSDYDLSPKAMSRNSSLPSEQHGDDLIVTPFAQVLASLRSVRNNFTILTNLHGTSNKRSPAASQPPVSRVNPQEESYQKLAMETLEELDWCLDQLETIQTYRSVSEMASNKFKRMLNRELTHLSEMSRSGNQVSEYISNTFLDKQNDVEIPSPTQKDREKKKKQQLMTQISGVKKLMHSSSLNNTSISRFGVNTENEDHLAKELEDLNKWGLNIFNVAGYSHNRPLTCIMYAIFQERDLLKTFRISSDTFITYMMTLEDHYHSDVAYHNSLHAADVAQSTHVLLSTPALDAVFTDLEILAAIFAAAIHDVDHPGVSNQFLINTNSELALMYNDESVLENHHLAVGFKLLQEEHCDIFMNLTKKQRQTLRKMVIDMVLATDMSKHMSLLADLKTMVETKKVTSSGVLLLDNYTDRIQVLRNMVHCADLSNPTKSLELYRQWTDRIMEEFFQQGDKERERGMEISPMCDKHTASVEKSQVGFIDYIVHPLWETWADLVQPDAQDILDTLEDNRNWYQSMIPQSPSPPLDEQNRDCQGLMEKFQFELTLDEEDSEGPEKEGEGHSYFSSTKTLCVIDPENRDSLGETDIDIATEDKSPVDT
A general note: Quantitative high-throughput screening tests each substance at several concentrations.

Assay [8] addresses Glucocorticoid receptor (Homo sapiens) (UniProt P04150). Put plainly: GR-GFP Redistribution (AID 450;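 active means compounds whose dose series gives a full or clear partial fitted curve of increased nuclear translocation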; further: potency means the concentration at half of the fitted maximal effect). The settings on record: U2OS GR-GFP nuclear translocation, laser cytometry, 2 h.
For assay [9] the target is unchanged. Nature of the assay: GR-EFC Redistribution (AID 451; calls by dose curve; further: potency means the concentration at half of the fitted maximal effect). The settings on record: CHO-K1 GR-EFC translocation, beta-gal luminescence, 2 h. In short, it runs like this:
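CHO-K1 cells expressing nuclear EA and GR-ED fragments of b-gal; compounds titrated up to 46 uM final, 2 h at 37 C. GR nuclear translocation read as complemented b-gal luminescence after 1 h RT detection.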

Assay [10] has as its target Cytochrome P450 3A4 (Homo sapiens) (UniProt P08684). Put plainly: qHTS Assay for Inhibitors and Substrates of Cytochrome P450 3A4 (AID 884; active means well fitted curve in the direction sought with a large enough effect; an effect the other way counts as inactive or inconclusive; further: potency means the concentration at half of the fitted maximal effect; nearly all actives have a fitted effect of over 50% in size). As to conditions: recombinant CYP3A4, Luciferin-PPXE luminescence; series mostly up to 57.1 µM. In short, it runs like this:
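Luminescent readout of luciferin produced by CYP3A4 (20 nM) dealkylation of Luciferin-PPXE, 25 uM (its KM). NADPH-driven reaction ran 60 min at RT after 10 min compound preincubation; data scaled to 57 uM ketoconazole as 100% inhibition.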

Assay [11] has the same target. Put plainly: qHTS Assay for Activators of Cytochrome P450 3A4 (AID 885; active means well fitted curve in the direction sought with a large enough effect; an effect the other way counts as inactive or inconclusive; further: nearly all actives have a fitted effect of over 65% in size). The settings on record: recombinant CYP3A4, Luciferin-PPXE luminescence, 60 min; series mostly up to 57.1 µM. In short, it runs like this: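 CYP3A4 activity: Luciferin-PPXE O-dealkylation, 25uM substrate, 200mM KPO4, RT throughout. Read-out is luciferase luminescence; higher values reflect activation.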

Assay [12] concerns the target Cytochrome P450 2C19 (Homo sapiens) (UniProt P33261). Nature of the assay: qHTS Assay for Inhibitors and Substrates of Cytochrome P450 2C19 (AID 899; active means well fitted curve in the direction sought with a large enough effect; an effect the other way counts as inactive or inconclusive; further: potency means the concentration at half of the fitted maximal effect; nearly all actives have a fitted effect of over 60% in size). As to conditions: recombinant CYP2C19, luciferin-H EGE luminescence; series mostly up to 11.4 µM. The procedure, abridged: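 Luminescent read-out of luciferin formed from Luciferin-H EGE (10uM, equal to KM). Enzyme 5nM in 50mM KPO4; compound added, 10 min at 37C, then NADPH regenerating system for 60 min at 37C. Full inhibition defined by 57uM ketoconazole.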

In assay [13] the target is Cytochrome P450 2D6 (Homo sapiens) (UniProt P10635). Nature of the assay: qHTS Assay for Inhibitors and Substrates of Cytochrome P450 2D6 (AID 891; active means well fitted curve in the direction sought with a large enough effect; an effect the other way counts as inactive or inconclusive; further: potency means the concentration at half of the fitted maximal effect; nearly all actives have a fitted effect of over 60% in size). The settings on record: recombinant CYP2D6, luciferin-ME EGE luminescence; series mostly up to 11.4 µM. The procedure, abridged: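 Luminescent read-out of luciferin formed by 5 nM human CYP2D6 demethylating 30 uM Luciferin-ME EGE (Km level) over 60 min at room temperature after NADPH regeneration addition. Data normalized to full inhibition by 1.43 uM quinidine.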
Chain of Cytochrome P450 2D6 (Homo sapiens) (P10635 whole entry, looked up): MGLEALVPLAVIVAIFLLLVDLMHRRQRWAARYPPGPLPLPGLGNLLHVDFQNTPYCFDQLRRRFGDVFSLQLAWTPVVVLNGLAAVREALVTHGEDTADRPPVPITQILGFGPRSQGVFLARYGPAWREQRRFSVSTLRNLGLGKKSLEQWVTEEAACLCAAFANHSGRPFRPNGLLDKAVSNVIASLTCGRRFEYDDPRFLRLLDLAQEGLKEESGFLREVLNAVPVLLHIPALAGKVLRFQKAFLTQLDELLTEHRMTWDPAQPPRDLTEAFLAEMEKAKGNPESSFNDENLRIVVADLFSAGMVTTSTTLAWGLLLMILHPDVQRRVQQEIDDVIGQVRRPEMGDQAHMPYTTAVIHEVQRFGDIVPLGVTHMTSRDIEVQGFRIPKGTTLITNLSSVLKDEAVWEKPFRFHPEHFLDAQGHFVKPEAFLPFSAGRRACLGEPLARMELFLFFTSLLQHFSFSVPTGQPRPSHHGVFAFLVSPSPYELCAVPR

Assay [14] has as its target Luciferin 4-monooxygenase (Photinus pyralis) (UniProt P08659). Nature of the assay: Biochemical firefly luciferase enzyme assay for NPC (AID 624030; active means well fitted curve in the direction sought with a large enough effect; an effect the other way counts as inactive or inconclusive;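 further: purified P. pyralis luciferase at 10 nM with luciferin and ATP substrate; 0% = DMSO and -100% = full luciferase inhibition by PTC124 control; nearly all actives have a fitted effect of over 70% in size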). As to conditions: purified P. pyralis luciferase, luminescence, 5 min; series mostly up to 58.6 µM. In short, it runs like this:
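Purified P. pyralis luciferase at 10 nM in 50 mM Tris Acetate (final), luminescence read within 5 minutes of enzyme addition to compounds. Activity normalised to PTC124 versus DMSO; concentration-response curves classed by r2, magnitude and activity.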

Values without a mark were called inactive. Results filed as inconclusive are left out. The source made the active and inactive calls. Unless noted, the call rests on the fitted dose curve; in most records, active means well fitted curve in either direction with a large enough effect (not every such curve was filed as active); inconclusive means small, poorly fitted or top-dose-only effect, or another doubt; inactive means flat fitted curve, though single readings scatter.

Chain of Lysosomal acid glucosylceramidase (Homo sapiens) (P04062 whole entry, looked up): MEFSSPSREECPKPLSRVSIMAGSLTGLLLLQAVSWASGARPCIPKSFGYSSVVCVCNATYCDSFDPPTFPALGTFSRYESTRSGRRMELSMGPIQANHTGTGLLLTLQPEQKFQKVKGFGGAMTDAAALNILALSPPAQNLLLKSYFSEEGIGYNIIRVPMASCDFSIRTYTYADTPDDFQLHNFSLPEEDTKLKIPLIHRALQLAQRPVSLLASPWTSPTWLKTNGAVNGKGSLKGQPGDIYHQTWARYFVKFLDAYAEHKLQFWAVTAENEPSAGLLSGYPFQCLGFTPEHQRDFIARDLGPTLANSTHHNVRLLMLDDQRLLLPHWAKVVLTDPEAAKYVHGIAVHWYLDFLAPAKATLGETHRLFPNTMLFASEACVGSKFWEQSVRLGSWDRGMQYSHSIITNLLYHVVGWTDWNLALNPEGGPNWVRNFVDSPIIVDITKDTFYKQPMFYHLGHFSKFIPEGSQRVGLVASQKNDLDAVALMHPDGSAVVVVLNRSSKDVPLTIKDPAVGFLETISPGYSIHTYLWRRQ
Chain of Glucocorticoid receptor (Homo sapiens) (P04150 whole entry, looked up): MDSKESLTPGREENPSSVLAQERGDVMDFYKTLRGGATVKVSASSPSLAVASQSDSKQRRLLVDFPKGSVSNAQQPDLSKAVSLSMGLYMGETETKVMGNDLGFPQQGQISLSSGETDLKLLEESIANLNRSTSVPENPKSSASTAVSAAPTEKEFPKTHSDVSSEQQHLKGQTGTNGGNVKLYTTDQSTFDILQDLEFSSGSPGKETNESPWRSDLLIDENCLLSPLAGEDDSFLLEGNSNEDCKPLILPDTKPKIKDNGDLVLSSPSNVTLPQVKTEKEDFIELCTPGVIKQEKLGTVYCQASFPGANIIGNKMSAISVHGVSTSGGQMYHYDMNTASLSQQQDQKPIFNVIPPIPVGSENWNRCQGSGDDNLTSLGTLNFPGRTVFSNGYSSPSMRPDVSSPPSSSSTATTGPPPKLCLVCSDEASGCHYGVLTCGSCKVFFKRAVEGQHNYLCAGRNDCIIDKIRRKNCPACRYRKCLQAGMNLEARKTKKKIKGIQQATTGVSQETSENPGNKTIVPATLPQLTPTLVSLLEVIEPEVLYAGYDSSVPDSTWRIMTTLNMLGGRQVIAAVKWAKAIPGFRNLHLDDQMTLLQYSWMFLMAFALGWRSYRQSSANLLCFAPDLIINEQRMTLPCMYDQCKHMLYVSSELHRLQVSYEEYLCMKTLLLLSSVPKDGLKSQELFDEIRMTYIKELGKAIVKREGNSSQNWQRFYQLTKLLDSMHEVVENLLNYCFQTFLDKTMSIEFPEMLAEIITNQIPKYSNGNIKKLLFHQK
Chain of Cytochrome P450 3A4 (Homo sapiens) (P08684 whole entry, looked up): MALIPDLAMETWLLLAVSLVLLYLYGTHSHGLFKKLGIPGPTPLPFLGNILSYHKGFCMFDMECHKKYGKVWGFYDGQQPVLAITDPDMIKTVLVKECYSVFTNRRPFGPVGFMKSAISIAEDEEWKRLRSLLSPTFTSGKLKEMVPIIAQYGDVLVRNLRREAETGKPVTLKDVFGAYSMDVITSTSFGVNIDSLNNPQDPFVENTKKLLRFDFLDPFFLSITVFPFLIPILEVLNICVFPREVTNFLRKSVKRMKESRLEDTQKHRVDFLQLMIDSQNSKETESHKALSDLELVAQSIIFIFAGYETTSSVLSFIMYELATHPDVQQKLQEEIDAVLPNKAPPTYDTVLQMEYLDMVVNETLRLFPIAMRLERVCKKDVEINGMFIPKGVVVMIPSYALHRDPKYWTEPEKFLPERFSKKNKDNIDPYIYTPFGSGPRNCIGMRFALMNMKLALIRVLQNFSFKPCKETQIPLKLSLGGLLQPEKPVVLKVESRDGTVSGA
Chain of Cytochrome P450 2C19 (Homo sapiens) (P33261 whole entry, looked up): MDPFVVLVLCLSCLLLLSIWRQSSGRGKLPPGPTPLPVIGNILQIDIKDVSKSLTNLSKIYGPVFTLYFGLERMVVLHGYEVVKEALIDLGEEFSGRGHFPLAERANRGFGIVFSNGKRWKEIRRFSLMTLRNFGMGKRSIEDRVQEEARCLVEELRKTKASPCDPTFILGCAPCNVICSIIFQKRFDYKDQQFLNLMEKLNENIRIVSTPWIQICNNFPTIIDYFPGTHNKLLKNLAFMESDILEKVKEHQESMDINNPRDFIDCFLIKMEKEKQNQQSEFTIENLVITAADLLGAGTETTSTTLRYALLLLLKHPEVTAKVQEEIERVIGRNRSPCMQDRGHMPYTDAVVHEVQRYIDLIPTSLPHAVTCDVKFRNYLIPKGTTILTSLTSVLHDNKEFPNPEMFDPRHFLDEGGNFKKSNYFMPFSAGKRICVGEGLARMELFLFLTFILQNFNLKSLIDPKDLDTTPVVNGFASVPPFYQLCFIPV
Chain of Luciferin 4-monooxygenase (Photinus pyralis) (P08659 whole entry, looked up): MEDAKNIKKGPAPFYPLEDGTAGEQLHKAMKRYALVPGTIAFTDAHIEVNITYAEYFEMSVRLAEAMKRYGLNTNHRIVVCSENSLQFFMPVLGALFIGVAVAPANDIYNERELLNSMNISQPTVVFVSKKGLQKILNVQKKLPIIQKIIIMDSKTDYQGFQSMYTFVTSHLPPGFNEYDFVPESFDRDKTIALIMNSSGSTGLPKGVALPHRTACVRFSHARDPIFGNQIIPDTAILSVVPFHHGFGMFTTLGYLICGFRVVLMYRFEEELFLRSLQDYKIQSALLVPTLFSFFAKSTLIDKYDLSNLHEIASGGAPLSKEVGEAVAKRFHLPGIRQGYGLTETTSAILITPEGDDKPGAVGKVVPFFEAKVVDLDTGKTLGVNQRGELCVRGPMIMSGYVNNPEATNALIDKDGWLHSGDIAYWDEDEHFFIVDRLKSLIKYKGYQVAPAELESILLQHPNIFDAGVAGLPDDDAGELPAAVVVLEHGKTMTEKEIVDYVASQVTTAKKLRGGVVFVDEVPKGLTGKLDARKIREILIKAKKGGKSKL

Regarding `C=C(C)c1ccccc1` (tested in a mixture with another compound), in assay [1], the Potency was above 11.4 µM. In addition, the activity change, negative = inhibition in assay [2] was -1.01%; in [3], -19.6% [at 2.29 µM]; in [4], -21.5%; in assay [6], -9.26% [at 11.4 µM]. In addition, the activity, negative = inhibition in [5] was -6.96%. In assay [7], the molecule was classed as inactive.
As for `CC(C)=C[C@H]1[C@@H](C(=O)OCc2cc3c(cc2Cl)OCO3)C1(C)C`, the Potency is above 11.4 µM in [1]; 0.794 µM (active) in assay [3]; above 46 µM in assay [8]; above 9.22 µM in [9]; 0.316 µM (active) in [10]; 1.58 µM (active) in assay [12]. Moreover, the activity change, negative = inhibition in assay [2] was -2.25%. The activity, negative = inhibition in assay [5] was 0.513%. The outcome in [7] was inactive. Further, in [11], the activity change, positive = activation was -75% [at 11.4 µM].
On to `CN(C)[C@@H]1C(=O)C(C(N)=O)=C(O)[C@]2(O)C(=O)C3=C(O)c4c(O)cccc4[C@](C)(O)[C@H]3C[C@@H]12`, for which the Potency in assay [1] was above 11.4 µM; in assay [8], above 46 µM. The activity change, negative = inhibition in [2] is -8.78%; in assay [4], 15.2%; in [6], -5.55% [at 11.4 µM]. In assay [5], the activity, negative = inhibition was -10.5%. Further, the molecule was called inactive in assay [7].
As to `COc1ccc(C[C@@H](N)c2ccc(OC)cc2)cc1`, the Potency was above 11.4 µM in [1], above 46 µM in assay [8], above 9.22 µM in [9] and 0.631 µM (active) in [13]. Besides, the activity change, negative = inhibition was -1.85% in assay [2], 3.98% in [4] and 3.37% [at 11.4 µM] in assay [6]. Further, the activity, negative = inhibition in assay [5] is -0.344%. Also, the call in assay [7] was inactive.
With `c1cncc(CNCCN2CCNCC2)c1`, the Potency in [1] is above 11.4 µM; in [8], above 46 µM; in [9] it was above 9.22 µM. Also, the activity change, negative = inhibition in assay [2] was 5.14%; in assay [6], 1.33% [at 11.4 µM]. The Potency result in [3] is “inactive”. Also, the call in [7] was inactive.
Consider `S=P(C1CCCCC1)(C1CCCCC1)[C@H](c1cccnc1)N1CCCC1`, for which the Potency in assay [1] is above 11.4 µM; in assay [8], above 46 µM; in assay [9] it was above 9.22 µM; in [10], 3.16 µM (active); in [12] it was 1.26 µM (active). Also, the results for the activity change, negative = inhibition in assay [2], in assay [4] and in assay [6] were 10.9%, 5.74% and 0.158% [at 11.4 µM], respectively. For the same molecule, the activity, negative = inhibition in assay [5] is -1.57%. Further, the call in [7] was inactive. In addition, the activity change, positive = activation in assay [11] is -61.4% [at 11.4 µM].
On to `Cc1ccc(O)cc1` (tested in a mixture with another compound), for which the Potency in assay [1] is above 11.4 µM; in assay [8], above 46 µM; in [9] it was above 9.22 µM. Also, the activity change, negative = inhibition in assay [2] was 3.77%; in [4], 9.05%; in [6], 1.19% [at 11.4 µM]. For the same molecule, the activity, negative = inhibition in assay [5] was -4.46%. The molecule was classed as inactive in assay [7] and in assay [14].
